In PubChem BioAssay (NCI) one finds growth data, which are given here for 13 compounds.

SMILES strings stand for the structures. About 83,000 compounds went through this panel and 20% of them were active in at least one assay; those are over-represented in the sample as a whole.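 Interpretation: 100, growth as untreated; towards 0, rising growth inhibition; 0, no net growth; 0 to -100, cell death. Compounds scoring below 10 were considered active.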 Values without a mark were called inactive. Activity calls are given as the source filed them.

Test systems include DU-145 prostate; K-562 leukemia; MALME-3M melanoma; MDA-MB-231 breast; RXF 393 renal; SF-268 CNS; SF-295 CNS; SF-539 CNS; UACC-257 melanoma; M14 melanoma.
Common to all, as to experiment: NCI-60 one-dose screen, 48 h (100 = growth as untreated, 0 = no growth, -100 = all killed)
What all share (details): 10 µM unless noted

Regarding `Nc1ccc(-c2cc3c(Nc4ccc(Oc5cccc(C(F)(F)F)c5)c(Cl)c4)ncnc3s2)cc1`, the growth in the assay on DU-145 prostate is 72.5%; in the assay on K-562 leukemia it was 24.9%; in the assay on MALME-3M melanoma, 91.8%; in the assay with MDA-MB-231 breast it was 95.1%; in the assay with RXF 393 renal it was 35.7%; with SF-268 CNS, 66.1%. The growth is 77.2% with SF-295 CNS, 74.5% in the assay with SF-539 CNS, 77% with UACC-257 melanoma and 86.6% in the assay with M14 melanoma.
`COc1cc2c(cc1-c1c(C)noc1C)ncc1nc(C3CCC(F)(F)CC3)n([C@H](C)COC(F)F)c12`: the growth was 71.4% in the assay with DU-145 prostate; 30.5% with K-562 leukemia; 67.5% with MALME-3M melanoma; 44.1% in the assay with MDA-MB-231 breast; 55.8% with RXF 393 renal; 67.4% in the assay with SF-268 CNS. Besides, the growth with SF-295 CNS was 49.3%; in the assay on SF-539 CNS, 34%; with UACC-257 melanoma, 34.9%; with M14 melanoma, 45.9%.
In the case of `CC(C)(O)c1cn(CCCCN2C(=O)C(=O)c3ccccc32)nn1`, the growth in the assay on DU-145 prostate was 113%; in the assay on K-562 leukemia it was 94.3%; with MALME-3M melanoma, 105%; in the assay on MDA-MB-231 breast, 99.7%; in the assay with RXF 393 renal it was 104%; with SF-268 CNS, 99.7%. For the same compound, the growth with SF-295 CNS was 102%; in the assay on SF-539 CNS, 96.4%; in the assay on UACC-257 melanoma, 103%; with M14 melanoma it was 97.7%.
Take `CCN(CC)CCCCNc1c2ccc(Cl)cc2nc2ccc(OC)cc12`: the growth was -2.29% (active) in the assay on DU-145 prostate; -19% (active) in the assay on K-562 leukemia; -65.6% (active) with MALME-3M melanoma; -52.4% (active) in the assay on MDA-MB-231 breast; -61% (active) in the assay with RXF 393 renal; -23.1% (active) in the assay with SF-268 CNS. Further, the growth with SF-295 CNS is -58.7% (active); in the assay with SF-539 CNS it was -83% (active); in the assay on UACC-257 melanoma it was -37.1% (active); with M14 melanoma it was -71.3% (active).
For the compound `COc1cc2c(cc1-c1c(C)noc1C)ncc1nc(-c3ccccn3)n([C@H](C)COC(F)F)c12`, the growth in the assay on DU-145 prostate was 64.2%; in the assay with K-562 leukemia, 32.8%; in the assay on MALME-3M melanoma, 70.1%; with MDA-MB-231 breast it was 41.2%; in the assay on RXF 393 renal, 60.8%; in the assay with SF-268 CNS, 70.9%. Moreover, the growth with SF-295 CNS was 60.4%; in the assay with SF-539 CNS, 41.7%; with UACC-257 melanoma it was 44.4%; in the assay with M14 melanoma, 49.5%.
Take `OCC(O)c1nc2ccc3[nH]ncc3c2c2c1CCCC2` (stereo not given): the growth in the assay with DU-145 prostate is 11.7%; in the assay on K-562 leukemia, 37.2%; in the assay on MALME-3M melanoma, 19%; in the assay with MDA-MB-231 breast, 1.65% (active); in the assay on RXF 393 renal, -58.4% (active); in the assay with SF-268 CNS it was -3.77% (active). Further, the growth is 9.19% (active) in the assay with SF-295 CNS, -39.1% (active) in the assay with SF-539 CNS, 10.2% in the assay with UACC-257 melanoma and 5.99% (active) in the assay on M14 melanoma.
Take `Cc1ccccc1COc1ccc(-c2ccnn2-c2ccc(Cl)cc2)cc1`: the growth in the assay with DU-145 prostate is 88.1%; with K-562 leukemia, 13.7%; in the assay on MALME-3M melanoma it was 67.2%; in the assay with MDA-MB-231 breast, 84.2%; in the assay with RXF 393 renal, 60.3%; with SF-268 CNS, 80.5%. In addition, the growth in the assay with SF-295 CNS was 53.1%; in the assay with SF-539 CNS, 71.8%; in the assay with UACC-257 melanoma, 75.7%; in the assay with M14 melanoma it was 39%.
As for `O=C1Nc2c(ccc(Cl)c2Cl)/C1=C\c1cc(C(F)(F)F)cc(C(F)(F)F)c1`, the growth with DU-145 prostate is 24.8%; in the assay with K-562 leukemia, 0.912% (active); with MALME-3M melanoma, -55.5% (active); in the assay on MDA-MB-231 breast, -17.4% (active); in the assay on RXF 393 renal, 21.8%; with SF-268 CNS, 9.57% (active). For the same compound, the growth with SF-295 CNS was 5.61% (active); in the assay on SF-539 CNS, -11.3% (active); in the assay with UACC-257 melanoma, 25%; with M14 melanoma, -18.2% (active).
On to `COC(=O)c1ccc(NC(=O)c2ccc(-c3cccc([N+](=O)[O-])c3)o2)cc1`, for which the growth in the assay with DU-145 prostate was 110%; in the assay with K-562 leukemia, 105%; in the assay with MALME-3M melanoma, 90.3%; in the assay with MDA-MB-231 breast, 90.3%; with RXF 393 renal it was 92.7%; with SF-268 CNS, 97.6%. The growth in the assay on SF-295 CNS was 94.9%; in the assay with SF-539 CNS, 90.5%; in the assay with UACC-257 melanoma, 102%; in the assay on M14 melanoma it was 101%.
`CCOC(=O)n1cc(-c2nonc2-c2cn(C)c3ncccc23)c2ccccc21`: the growth is 97.1% in the assay on DU-145 prostate; 40.6% with K-562 leukemia; 84.4% in the assay with MALME-3M melanoma; 63.8% with MDA-MB-231 breast; 81.7% in the assay with RXF 393 renal; 82.2% in the assay with SF-268 CNS. Moreover, the growth in the assay on SF-295 CNS is 82.8%; with SF-539 CNS, 92.3%; in the assay with UACC-257 melanoma, 98%; in the assay with M14 melanoma it was 90.1%.
`O=C1C=C(OCC=C(Cl)Cl)C(=O)c2ccccc21`: the growth is 77.4% in the assay with DU-145 prostate; 80% with K-562 leukemia; 80.9% in the assay on MALME-3M melanoma; 84.7% in the assay with MDA-MB-231 breast; 86.6% with RXF 393 renal; 94.4% in the assay on SF-268 CNS. The growth is 92.8% in the assay on SF-295 CNS, 93.2% in the assay with SF-539 CNS, 76.4% in the assay with UACC-257 melanoma and 83.3% in the assay with M14 melanoma.
Regarding `COc1cc(-c2ccc3c(c2)NC(=O)/C3=C\c2ccc[nH]2)ccc1O`, the growth in the assay on DU-145 prostate is 17.8%; with K-562 leukemia, 5.55% (active); in the assay with MALME-3M melanoma, 66.4%; with MDA-MB-231 breast, 66.4%; in the assay on RXF 393 renal, 17.8%; in the assay with SF-268 CNS, 31.1%. Further, the growth with SF-295 CNS is -19.6% (active); with SF-539 CNS it was 0.982% (active); with UACC-257 melanoma it was 39.3%; in the assay with M14 melanoma, 34.1%.
For the compound `Cc1ccc(-c2onc3c(=O)[nH]nc(-c4ccccc4)c23)cc1`, the growth is 19.4% in the assay with DU-145 prostate; 14.7% in the assay with K-562 leukemia; 82.6% in the assay with MALME-3M melanoma; 34.9% in the assay with MDA-MB-231 breast; 31.8% in the assay with RXF 393 renal; 48.6% with SF-268 CNS. Moreover, the growth in the assay on SF-295 CNS was 23.7%; in the assay with SF-539 CNS, -4.93% (active); in the assay with UACC-257 melanoma, 47.3%; in the assay with M14 melanoma, 23.2%.
